Rab9 promoter act: qHTS Assay for Rab9 Promoter Activators | Huh7 Rab9 promoter-luciferase reporter, luminescence, 24 h | Potency, µM (highest dose often 9.22 µM), usual class: activators | AID 485297, 2010 | actives 2.8% (n = 320,000); also: nearly all actives have a fitted effect of over 60% in size
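Steps: seed 1500 Huh7 Rab9-luc cells per well, rest 2 h at 37 °C; add compound in DMSO; incubate 24 h; add luciferase reagent, 10 min ambient; read luminescence.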
ELG1 genotox: qHTS screen for small molecules that induce genotoxicity in human embryonic kidney (HEK293T) cells expressing luciferase-tagged ELG1. HEK293T ELG1-luciferase reporter, luminescence, 16 h. Potency, µM (doses to about 46 µM), actives largely listed as activators. actives 1.3% (n = 330,000). AID 504466, 2011; also: nearly all actives have a fitted effect of over 60% in size
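Genotoxicity was scored as increased ELG1-luciferase reporter signal, measured by ONE-Glo luminescence (30 min, room temperature). Compound or vehicle exposure of the HEK293T reporter cells lasted 16 hr at 37°C.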
KinaseGlo FLuc: Counterscreen for Luciferase (Kinase-Glo TM) Inhibition; Luciferin 4-monooxygenase (Photuris pensylvanica), Q27757; Potency, µM (series often up to 38.3 µM), usual class: inhibitors; Kinase-Glo luciferase, ATP luminescence, 8 min; actives 0.28% (n = 200,000); AID 1379, 2008; also: nearly all actives have a fitted effect of over 60% in size
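Kinase-Glo luciferase light output from ATP and luciferin was measured with 10 uM ATP, within the enzyme's linear range. Buffer: 50 mM imidazole pH 7.2, 50 mM KCl, 7 mM MgCl2, 0.01% Tween 20, 0.05% BSA; luminescence read after 8 min at ambient temperature.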
NPC1 prom act: qHTS Assay for NPC1 Promoter Activators; Huh7 NPC1 promoter luciferase reporter, 24 h; Potency, µM (series often up to 9.22 µM), most hits filed as activators; actives 2.4% (n = 320,000); AID 485313, 2010; also: nearly all actives have a fitted effect of over 60% in size
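Quantitative HTS used a cell-based reporter: Huh7 cells stably bearing the NPC1 promoter upstream of luciferase were treated with compounds for 24 h, and promoter activation was read as luminescence.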
FLuc modulator: qHTS profiling assay for firefly luciferase inhibitor/activator using purifed enzyme and Km concentrations of substrates (counterscreen for miR-21 project); Luciferin 4-monooxygenase (Photinus pyralis), P08659; purified FLuc, Km substrates, luminescence inhibition; Potency, µM (doses to about 57.5 µM), usual class: inhibitors; actives 6.9% (n = 360,000); AID 588342, 2011; also: nearly all actives have a fitted effect of over 55% in size
Target sequence (P08659 whole entry, looked up): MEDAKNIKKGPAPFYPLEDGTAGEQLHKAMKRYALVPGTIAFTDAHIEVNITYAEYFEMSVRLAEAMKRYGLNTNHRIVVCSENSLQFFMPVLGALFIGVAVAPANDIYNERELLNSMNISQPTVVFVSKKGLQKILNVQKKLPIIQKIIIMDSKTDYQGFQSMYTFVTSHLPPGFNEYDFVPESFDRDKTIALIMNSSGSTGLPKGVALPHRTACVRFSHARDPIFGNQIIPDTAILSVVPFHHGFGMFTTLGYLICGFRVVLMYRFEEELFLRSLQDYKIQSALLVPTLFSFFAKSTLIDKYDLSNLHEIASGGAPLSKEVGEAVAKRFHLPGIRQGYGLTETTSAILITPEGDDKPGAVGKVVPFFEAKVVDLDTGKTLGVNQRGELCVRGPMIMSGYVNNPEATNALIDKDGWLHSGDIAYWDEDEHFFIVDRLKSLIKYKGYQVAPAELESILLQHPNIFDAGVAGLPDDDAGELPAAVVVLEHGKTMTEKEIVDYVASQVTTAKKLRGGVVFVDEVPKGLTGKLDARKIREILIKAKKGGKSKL
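Biochemical qHTS of compounds, final roughly 60 µM downward over six points, against 10 nM purified firefly luciferase using Km concentrations of substrates (10 uM D-luciferin, 10 uM ATP) in Tris acetate pH 7.5 buffer; luminescence output.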
SMN2 splice enh: qHTS Assay for Enhancers of SMN2 Splice Variant Expression. HEK293 SMN2-luciferase splicing reporter, luminescence, 30-36 h. Potency, µM (doses to about 46.1 µM), actives largely listed as activators. actives 2.8% (n = 210,000). AID 1458, 2008; also: nearly all actives have a fitted effect of over 55% in size
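HEK293 cells carry an SMN2 minigene-luciferase reporter in which exon 7 inclusion puts luciferase in frame. Cells were seeded at 2000 cells/well, attached for 10-12 hours, then exposed to compounds for 30-36 hours at 37C before ONE-Glo luminescence.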
A number is an active result; n = inactive; u = inconclusive; x = no result shown; [ ] = another dose, or the depositor's remark. Rows were chosen to be rich in hits. Some 7.5% of all compounds tested hit in one or more screens of this group. Calls follow the shape of the dose curve; as a rule, active = well fitted curve in the direction sought with a large enough effect; inconclusive = small, poorly fitted or top-dose-only effect, or another doubt; inactive = no such curve, though single readings can be large; an effect the other way counts as inactive or inconclusive.

SMILES	Rab9 promoter act	ELG1 genotox	KinaseGlo FLuc	NPC1 prom act	FLuc modulator	SMN2 splice enh
COc1ccccc1-c1ncnn1-c1sc2c(c1C#N)CCCCC2	x	x	x	x	1.51µM	n
Cc1ccc(-n2nc(C)c3c2OC(N)=C(C#N)C3c2ccc(C)o2)cc1 (configuration not stated)	n	n	n	n	u	n
O=C(COc1ccc(Cl)cc1[N+](=O)[O-])NC1CCCCC1	1.4µM	u	n	u	11µM	11µM
CC(C)C(=O)Nc1nc2cc3c(cc2s1)OCCO3	0.5µM	u	x	0.89µM	2.4µM	x
O=C(/C=C/c1ccc(-c2ccccc2)cc1)NCc1cccnc1	n	n	x	n	7.57µM	x
CC1CCc2c(sc(NC(=O)c3cccs3)c2C(=O)O)C1 (configuration not stated)	n[1.84 µM]	n	x	n	6.7µM	x
COc1cc(OC)cc(C(=O)O/N=C(\N)c2ccncc2)c1	n	n	n	n	u	n
Cc1ccc(Nc2nnc(SCC(=O)NCC3CCCO3)s2)cc1 (configuration not stated)	x	n	x	x	x	x
COc1cccc(/C=C2\SC(=O)N(CCC(=O)NC3CCS(=O)(=O)C3)C2=O)c1 (configuration not stated)	n	n	x	n	u	x
C=CCSC1=N/C(=C\c2ccsc2)C(=O)S1	n	n	n	n	u	n
CC1CCN(S(=O)(=O)c2cn(CC(=O)Nc3ccc(F)c(Cl)c3)c(=O)c3ccccc23)CC1	x	x	x	x	n	n
COc1ccc(/C=C2\SC(=S)N(CC(=O)Nc3nnc(C)s3)C2=O)cc1	n	n	n	n	n	n
OCC1O[C@H](O[C@H]2C(O)C(O)C(O)O[C@@H]2CO)C(O)C(O)C1O (some centres not stated)	x	x	n	x	x	n
Cc1nc(COC(=O)c2cc(O)c3ccccc3c2O)cs1	n	n	n	n	5.36µM	n
CC(=O)c1cc2c(cc1NS(=O)(=O)c1ccccc1)OCO2	n	16µM	n	n	n	n
CCCOc1ccc(C(=O)Nc2ccc(CN3CCOCC3)cc2)cc1	n	n	x	n	13µM	x
Oc1ccc(N=Nc2n[nH]c(-c3ccc(Cl)cc3)n2)cc1	n	n	n	n	12µM	20µM
CCOC(=O)C(=O)N=Nc1c(O)n(C)c2ccccc12	n	n	n	n	n	x
CCOC(=O)c1cc2c(C)n(-c3ccc(C)cc3)c(C)c2ccc1=O	u	n	n	u	0.379µM	n
C#CCSc1n[nH]c(-c2ccco2)n1	n	n	n[7.66 µM]	n	n	n[9.22 µM]
Cc1ccc2nc(SC(C)C(=O)NC3CCCC3)[nH]c2c1 (configuration not stated)	x	n	x	x	x	x
O=C(COC(=O)c1ccc2c(c1)OCCO2)Nc1ccc(F)cc1F	x	n	x	x	x	x
COc1ccc(C(=O)N/N=C/c2sc(=O)n(Cc3cccc(C(=O)O)c3)c2Cl)cc1	n	n	x	n	26.9µM	x
Cc1cccc(C)c1NC(=O)CNC(=O)CCC(=O)c1cccs1	n	n	n	n	n	n
COc1ccc2c(Cl)c(C(=O)NCC3CCCO3)sc2c1Cl (configuration not stated)	n	n	n	n	n	x
SMILES	Rab9 promoter act	ELG1 genotox	KinaseGlo FLuc	NPC1 prom act	FLuc modulator	SMN2 splice enh
CS(=O)(=O)N1N=C(c2ccccc2)CC1c1ccc2nccnc2c1 (configuration not stated)	n	n	n	n	u	n
CCOC(=O)c1cccc(NC(=O)c2cc3ccccn3n2)c1	x	x	x	x	3µM	x
O=C(N/N=C/c1ccccn1)c1ccc(Br)cc1	u	u	n	u	11µM	n
COc1ccc(-c2csc(NC(=O)c3cccc(N4C(=O)CCC4=O)c3)n2)cc1OC	n	n	x	n	15µM	x
O=c1cnn(-c2ccccc2)c(-c2ccccc2)c1	n	n	n	n	11µM	n
CC(C)n1cnnc1SCC(=O)NC(=O)c1ccccc1	n	n	x	n	n	x
O=C(COc1ccc(Cl)cc1)Nc1ncc([N+](=O)[O-])s1	u	u	n	0.56µM	4.3µM	u
CC(=O)Nc1cc(-c2nn(C)c(=O)c3ccccc23)ccc1N1CCCCC1	n	n	n	n	n	n
Cc1nnc2sc(-c3ccc(N(C)C)cc3)nn2c1=O	u	16µM	x	3.2µM	7.6µM	x
C=C(CCC(=O)c1ccccc1)C(=O)c1ccccc1	n	n	n	n	17µM	n
Cc1c(C(C)(C)C)sc(=NC(=O)c2ccccc2O)n1C	1µM	u	x	2.8µM	0.95µM	x
CCc1cc2c(-c3ccccc3)cc(=O)oc2c2c1OCN(Cc1ccc(F)cc1)C2	x	x	x	x	n	n
Cc1ccc(/C=N/NC(=O)c2nn(C)cc2Cl)cc1	3.55µM	u	u	3.55µM	1.51µM	11.2µM
CSCC[C@H](NC(=O)c1cccc(S(=O)(=O)N2CCN(C)CC2)c1)c1nc2ccccc2[nH]1	x	n	x	x	x	x
O=C1/C(=C/C=C/c2ccccc2)Oc2c1ccc(O)c2CN1CCN(CCO)CC1	n	n	x	n	12µM	x
CCCCCNC(=O)C(=O)NCC(c1ccc2c(c1)OCO2)N1CCOCC1 (configuration not stated)	x	x	x	x	n	x
